# AF4-AF9 inh – MLL-AF4/AF9 protein interaction inhibition. actives 0.47% (n = 350,000). AID 651704. inhibition, % at 10 µM. AlphaScreen, biotin-AF4 peptide binding to FLAG-AF9;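 active = every replicate reaching a set inhibition limit, whatever the replicate mean, cut at about 25% in these data; inconclusive = mean inhibition reaches that limit but some replicates miss it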
# Target sequence (P42568 whole entry, looked up): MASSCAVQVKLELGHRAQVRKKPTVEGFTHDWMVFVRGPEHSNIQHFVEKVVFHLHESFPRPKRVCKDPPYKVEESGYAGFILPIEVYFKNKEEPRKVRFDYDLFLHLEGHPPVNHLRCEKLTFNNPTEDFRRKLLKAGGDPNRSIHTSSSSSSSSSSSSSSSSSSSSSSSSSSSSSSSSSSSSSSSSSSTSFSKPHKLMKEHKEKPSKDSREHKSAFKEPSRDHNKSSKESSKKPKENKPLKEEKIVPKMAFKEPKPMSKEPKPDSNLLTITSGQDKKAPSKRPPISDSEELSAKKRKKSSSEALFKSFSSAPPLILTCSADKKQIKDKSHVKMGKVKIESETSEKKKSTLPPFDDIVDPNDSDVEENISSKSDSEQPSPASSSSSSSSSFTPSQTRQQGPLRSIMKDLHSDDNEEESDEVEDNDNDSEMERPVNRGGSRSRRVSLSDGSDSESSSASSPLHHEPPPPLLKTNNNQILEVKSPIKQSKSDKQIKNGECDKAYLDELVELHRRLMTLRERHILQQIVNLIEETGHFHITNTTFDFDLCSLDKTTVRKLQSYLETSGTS
# esBAF inh – SWI/SNF esBAF complex inhibition; actives 2% (n = 350,000); mouse ES cells, Bmi1-luciferase knock-in reporter, 24 h; 100% = twice the neutral-well signal; reporter increase, % at 12.5 µM; in the data active = activation above about 40%; inconclusive = no clear call, values can overlap the other calls;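 also: a rise in the Bmi1 reporter signal indicates esBAF inhibition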
# Ecoli rRNA inh – inhibits bacterial ribosomal RNA function over humanized ribosomes; actives 1.6% (n = 350,000); E. coli WT GFP vs humanized-ribosome RFP mutants, fluorescence, 24 h; stronger effect = lower value; DMSO median 0, no signal -100; GFP signal change (wild-type ribosome), % (concentration not given with the values);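 active = significant combined selectivity score with lowered wild-type GFP, culture density cut under 30%, mutant RFP and density less affected; inactive = any of these conditions unmet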
# MITF TRPM1 HTS – increases MITF-driven TRPM1 promoter luciferase signal; activation, % at 12.5 µM; SK-MEL-5 TRPM1-promoter luciferase, 24 h; % of positive control, neutral wells = 0; actives 0.75% (n = 300,000);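 active = mean activation of at least 80% with every replicate also reaching 80%; inconclusive = mean reaches 80% but some replicate falls short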
# Wnt bcat act – activators of Wnt/beta-catenin signaling; Wnt/beta-catenin reporter cell assay, activator, plate reader; activation, % at 9.35 µM; actives 1.2% (n = 300,000); AID 743398; in the data active = activation above about 30%, passing the limit was not always enough; inconclusive = no clear call, values can overlap the other calls
# Numbers stand for hits; n = inactive; u = inconclusive; x = no result shown. Rows were chosen to be rich in hits. Some 3.7% of all compounds tested hit in one or more screens of this group.
SMILES,AF4-AF9 inh,esBAF inh,Ecoli rRNA inh,MITF TRPM1 HTS,Wnt bcat act
O=C(OCCCc1cc2ccccc2c(=O)o1)c1ccco1,n,n,n,n,n
CCOC(=O)c1sc(NC(=O)Nc2ccccc2)cc1C,n,x,x,105,u
Cc1ccc(C(C[N+](=O)[O-])c2c(N)n(C)c(=O)n(C)c2=O)cc1 (stereo not drawn),n,x,-24.4,x,n
NC(=O)C1CCN(C(=O)c2ccc(OCC(=O)Nc3cccc(C(F)(F)F)c3)cc2)CC1,n,n,n,n,n
NC(=O)c1ccc(NC(=O)C2CCCO2)cc1 (stereo not drawn),x,n,x,n,x
CCN(CC(=O)NCc1ccc(F)cc1)CC(=O)Nc1ccccc1-c1ccccc1,n,n,-33.2,n,n
Cc1ccccc1-n1c(C)cc(/C=C(\C#N)C(=O)NCC2CCCO2)c1C (stereo not drawn),x,n,x,n,n
CCCC(=O)N1CCCC(C(=O)c2ccc(OC)c(OC)c2)C1 (stereo not drawn),n,n,n,n,n
CC(=O)c1cccc(NC(=O)Nc2ccc3c(c2)OCO3)c1,n,52,n,119,n
COc1cc(C2Nc3ccccc3C(=O)N2c2ccc(Cl)cc2)c(Cl)cc1OCC(=O)O (stereo not drawn),x,x,x,n,48
COc1cc2ccccc2cc1C(=O)Nc1ccc(Cl)cn1,n,67,x,n,n
O=C(NCC[C@H]1CC[C@H](NC(=O)C2CCOCC2)[C@H](CO)O1)c1ccc(F)cc1,n,n,n,x,x
COc1ccc(NC(=S)NC(=O)C2CCC2)cc1,n,46.7,x,n,38.1
COc1ccc(C(=O)Nc2nc(CC(=O)NCc3c(F)cccc3F)cs2)cc1,n,u,x,x,u
CCCn1cnc2c(SCc3ccccc3)nc(N)nc21,n,x,n,n,n
COc1ccccc1N1CCN(C(=O)c2ccco2)CC1,n,n,n,n,n
Cc1cccc(-n2ccnc2SCC(=O)Nc2cc(C)on2)c1,x,n,x,n,x
CCOc1ccc(NC(=O)C(CC)n2nc(C)c3c(C)n(-c4ccccc4)nc3c2=O)cc1 (stereo not drawn),n,n,-23.3,n,n
COc1ccc(OC)c(CNc2ccc3c(c2)CCC3)c1,n,46,n,x,n
CCCCCCOC(=O)c1ccc(N)cc1,n,x,n,n,n
COc1cc(/C=C/c2ccc3cccc(O)c3n2)cc(OC)c1OC,n,n,n,n,65
Cn1c(SCc2ccccc2Cl)nc2ccccc21,x,x,x,131,x
COc1cc(/C=C/c2ccc3c(Br)cc(Br)c(O)c3n2)ccc1O,n,n,n,n,n
CCC(=O)Nc1cccc(NC(=O)c2ccc3c(c2)OCCO3)c1,x,72,x,n,x
CCCCCC(=O)NC(=S)Nc1ccc(N2CCOCC2)cc1,n,x,-27,n,n
SMILES,AF4-AF9 inh,esBAF inh,Ecoli rRNA inh,MITF TRPM1 HTS,Wnt bcat act
Cc1cccnc1CN1CCN(C(=O)CCc2nnc(CCc3ccccc3)o2)CC1,n,n,n,n,n
CNC(=O)c1ccc(NC(=O)c2ccc3c(=O)n4c(nc3c2)CCC4)cc1,n,n,n,n,n
Cc1ccccc1NC(=O)c1c(F)c(F)c(F)c(F)c1F,x,n,x,n,x
CC(C)Oc1cccc(NC(=O)c2cnccc2C(F)(F)F)c1,n,n,n,n,n
CCC[C@@H](CN1CCC[C@H]1CN1C(N)=NC[C@H]1CC(C)C)N1C[C@@H](Cc2ccccc2)N(CCc2ccc(Cl)c(Cl)c2)C1=N,33.3,n,n,n,n
COc1cccc(-c2ccc3c(c2)[C@@H]2[C@@H](CCN2C(=O)NC2CCCC2)[C@@H](CO)N3C)c1,n,n,n,x,x
CCn1c(C)nc2cc(C(=O)N/N=C/c3cccc(O)c3O)ccc21,n,x,n,n,40.8
C[C@H](CO)N1C[C@H](C)[C@H](CN(C)C(=O)NC2CCCC2)Oc2ncc(C3=CCCC3)cc2C1=O,n,n,n,x,x
CC(C)[C@H](NC(=O)c1ccccc1Cl)C(=O)Nc1nc(-c2ccccn2)cs1,n,n,-29,n,n
COc1ccc(/C=N\NC(=O)c2ccccc2F)cc1COc1ccc(F)cc1F,n,n,n,n,n
CCCC/C(O)=C1\C(=O)CCCC1=NCCc1c(C)[nH]c2ccc(OC)cc12,n,n,-18.1,n,n
COc1ccc(/C=C2/CCc3ccccc3C2=O)cc1OC,x,n,x,n,50.1
CCN(CC)S(=O)(=O)c1ccc2c(c1)nc(-c1ccccn1)n2C,n,60.1,n,x,n
O=C(O)c1cc(N/N=C2/CC(c3ccccc3)Oc3ccccc32)ccc1Cl (stereo not drawn),x,x,x,n,n
